Experimental data from PubChem BioAssay AID1159580 (chemical genetic matrix, 2015).
The campaign covered roughly 5,500 compounds. About 2,000 (36%) were called active. Another 18% or so got no clear call; they are omitted. Rule as the data show it: active = normalized growth mostly below about 0.91 (no sharp cut-off); inconclusive = no clear call, values can overlap the other calls; inactive = mostly above about 0.92. Some of the results follow.

Assay: chemical genetic growth profiling, strain panel (AID 1159580);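 also: tested at 20 µM; growth read once vehicle control cultures reached saturation at 30 °C; 1 = growth at the plate median or of vehicle wells; lower values mean less growth of the strain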
Settings: S. cerevisiae deletion strains, growth OD
[1] = locus YDL101C, strain DUN1, stronger effect = lower value
[2] = locus YHR030C, strain SLT2, stronger effect = lower value

Measured: normalized growth

CC(=O)Nc1cccc(-n2nnc(SCc3ccccc3)n2)c1
inactive: locus YAL013W, strain DEP1, stronger effect = lower value 1.02 | locus YBR229C, strain ROT2, stronger effect = lower value 1.01 | locus YCL061C, strain MRC1, stronger effect = lower value 1.03 | [1] 0.995 | locus YDL134C, strain PPH21, stronger effect = lower value 0.988 | locus YDR150W, strain NUM1, stronger effect = lower value 1.03 | locus YEL061C, strain CIN8, stronger effect = lower value 1 | locus YGR078C, strain PAC10, stronger effect = lower value 1.02 | locus YGR229C, strain SMI1, stronger effect = lower value 0.986 | [2] 1.06 | locus YHR087W, strain rtc3, stronger effect = lower value 0.988 | locus YJR043C, strain POL32, stronger effect = lower value 1.02 | locus YJR075W, strain HOC1, stronger effect = lower value 1.03 | locus YLR039C, strain RIC1, stronger effect = lower value 0.976 | locus YLR058C, strain SHM2 (second series), stronger effect = lower value 0.997 | locus YLR085C, strain ARP6, stronger effect = lower value 0.949 | locus YLR262C, strain YPT6, stronger effect = lower value 1.1 | locus YML094W, strain GIM5, stronger effect = lower value 0.982 | locus YMR219W, strain ESC1, stronger effect = lower value 0.993 | locus YMR263W, strain SAP30, stronger effect = lower value 1.01 | locus YNL153C, strain GIM3, stronger effect = lower value 1.02 | locus YNL298W, strain CLA4 (second series), stronger effect = lower value 1.01 | locus YNL322C, strain KRE1, stronger effect = lower value 1.01 | locus YNR030W, strain Alg12, stronger effect = lower value 1.01 | locus YPL055C, strain LGE1, stronger effect = lower value 0.968 | locus YPL241C, strain CIN2, stronger effect = lower value 0.958 | locus YPR135W, strain CTF4, stronger effect = lower value 1.08

O=C(Nc1c(Br)c(C2CC2)nn1-c1ccccc1)C(Cl)(Cl)Cl
active: locus YKL048C, strain ELM1, stronger effect = lower value 0.802 | locus YLR113W, strain HOG1, stronger effect = lower value 0.858
inactive: locus YAR019C, strain CDC15, stronger effect = lower value 0.92 | locus YBL105C, strain PKC1, stronger effect = lower value 0.913 | locus YBR135W, strain CKS1, stronger effect = lower value 0.914 | locus YBR136W, strain MEC1, stronger effect = lower value 0.923 | locus YBR160W, strain CDC28, stronger effect = lower value 0.92 | locus YDL017W, strain CDC7, stronger effect = lower value 0.929 | locus YDL028C, strain MPS1, stronger effect = lower value 0.93 | [1] 0.927 | locus YDL108W, strain KIN28, stronger effect = lower value 0.925 | locus YDL132W, strain cdc53, stronger effect = lower value 0.917 | locus YDL214C, strain PRR2, stronger effect = lower value 0.897 | locus YDR052C, strain DBF4, stronger effect = lower value 0.918 | locus YDR054C, strain cdc34, stronger effect = lower value 0.921 | locus YDR226W, strain ADK1, stronger effect = lower value 0.909 | locus YDR477W, strain SNF1, stronger effect = lower value 0.826 | locus YER123W, strain YCK3, stronger effect = lower value 0.769 | locus YER133W, strain GLC7, stronger effect = lower value 0.802 | locus YFL009W, strain cdc4, stronger effect = lower value 0.92 | locus YFL029C, strain CAK1, stronger effect = lower value 0.92 | locus YFR003C, strain YPI1, stronger effect = lower value 0.922 | locus YFR019W, strain FAB1, stronger effect = lower value 0.932 | locus YFR028C, strain CDC14, stronger effect = lower value 0.908 | locus YGR040W, strain KSS1, stronger effect = lower value 0.784 | locus YGR052W, strain FMP48, stronger effect = lower value 0.856 | locus YGR092W, strain DBF2, stronger effect = lower value 0.693 | [2] 0.896 | locus YHR079C, strain IRE1, stronger effect = lower value 0.919 | locus YHR082C, strain KSP1, stronger effect = lower value 0.919 | locus YHR205W, strain SCH9, stronger effect = lower value 0.821 | locus YIL147C, strain SLN1, stronger effect = lower value 0.932 | locus YJL095W, strain BCK1, stronger effect = lower value 0.824 | locus YJL128C, strain PBS2, stronger effect = lower value 0.908 | locus YJL157C, strain FAR1, stronger effect = lower value 0.904 | locus YJR016C, strain ILV3, stronger effect = lower value 0.929 | locus YJR066W, strain TOR1 (second series), stronger effect = lower value 0.832 | locus YJR066W, strain TOR1, stronger effect = lower value 0.86 | locus YKL067W, strain YNK1, stronger effect = lower value 0.897 | locus YKL101W, strain HSL1, stronger effect = lower value 0.882 | locus YKL193C, strain SDS22, stronger effect = lower value 0.921 | locus YKL203C, strain TOR2, stronger effect = lower value 0.879 | locus YLR133W, strain CKI1, stronger effect = lower value 0.871 | locus YLR403W, strain SFP1, stronger effect = lower value 0.714 | locus YML070W, strain DAK1, stronger effect = lower value 0.901 | locus YMR001C, strain CDC5, stronger effect = lower value 0.922 | locus YMR205C, strain PFK2 (second series), stronger effect = lower value 0.883 | locus YMR277W, strain FCP1, stronger effect = lower value 0.915 | locus YNL006W, strain LST8, stronger effect = lower value 0.921 | locus YNL020C, strain ARK1, stronger effect = lower value 0.878 | locus YNL161W, strain CBK1, stronger effect = lower value 0.925 | locus YNL183C, strain NPR1, stronger effect = lower value 0.864 | locus YNL207W, strain RIO2, stronger effect = lower value 0.928 | locus YNL222W, strain SSU72, stronger effect = lower value 0.928 | locus YNL307C, strain MCK1 (second series), stronger effect = lower value 0.812 | locus YOL078W, strain AVO1, stronger effect = lower value 0.912 | locus YOL136C, strain PFK27, stronger effect = lower value 0.895 | locus YOR061W, strain CKA2, stronger effect = lower value 0.872 | locus YOR119C, strain RIO1, stronger effect = lower value 0.822 | locus YOR231W, strain MKK1, stronger effect = lower value 0.898 | locus YOR329C, strain SCD5, stronger effect = lower value 0.925 | locus YPL031C, strain PHO85, stronger effect = lower value 0.814 | locus YPL153C, strain RAD53, stronger effect = lower value 0.82 | locus YPL204W, strain HRR25, stronger effect = lower value 0.735 | locus YPL209C, strain IPL1, stronger effect = lower value 0.922 | locus YPL256C, strain CLN2, stronger effect = lower value 0.961 | locus YPR025C, strain CCL1, stronger effect = lower value 0.923 | locus YPR106W, strain ISR1, stronger effect = lower value 0.935 | locus YPR111W, strain DBF20, stronger effect = lower value 0.925 | strain NNK1, stronger effect = lower value 0.944 | strain TSCII, stronger effect = lower value 0.92
